Records with an inconclusive call do not appear. Calls of active or inactive are those of the source. Calls follow the shape of the dose curve; as a rule, active = well fitted inhibition curve with a large enough effect; inconclusive = small, poorly fitted or top-dose-only effect; inactive = flat fitted curve, though single readings scatter.
These compounds were tested against Calcium and integrin-binding protein 1 (Homo sapiens) (UniProt Q99828) (assay: Primary qHTS for Identification of Calcium Integrin Binding Protein 1 (CIB1) Competitor (AID 1508620;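 as to activity change, negative = inhibition: GST tagged CIB1 binding a fluorescein labelled alphaIIb integrin peptide tracer; top concentration of the series differs between compounds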)). Details: CIB1-GST / FITC-alphaIIb peptide fluorescence polarization; series mostly up to 114 µM; activity change, negative = inhibition: at the top concentration.
Calcium and integrin-binding protein 1 (Homo sapiens), sequence (Q99828 whole entry, looked up): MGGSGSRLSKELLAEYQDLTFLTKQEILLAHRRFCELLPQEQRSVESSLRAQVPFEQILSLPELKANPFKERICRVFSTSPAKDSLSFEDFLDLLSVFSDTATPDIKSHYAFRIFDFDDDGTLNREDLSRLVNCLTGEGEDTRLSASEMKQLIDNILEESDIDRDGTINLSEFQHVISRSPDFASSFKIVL
Summary of the method: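 Fluorescence polarization competition: CIB1-GST (1 uM final) preincubated with compound 15 min at room temperature, then FITC-labeled alphaIIb peptide (100 nM final) added for another 15 min. Polarization read at Ex 480/Em 540.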
% is scaled to controls: 0 for no effect and ±100 for the full control effect; potency is read from the fitted curve at half-maximal effect.

Structure (SMILES)	activity change, negative = inhibition	Potency
O=C(NC1CCCc2c1cnn2-c1ccc(F)cc1F)c1ccn[nH]1 (centres undefined)	0.937% (inactive)	
N#CN1CCC(NS(=O)(=O)c2ccc(F)cc2)C1 (centres undefined)	8.48% (inactive)	
O=C1CCCC2=C1C(c1[nH]ncc1Cl)NC(=NCCc1cccnc1)N2 (centres undefined)	-0.64% (inactive)	
CC(=O)c1ccc(N2CCN(S(=O)(=O)c3ccc4c(c3)CC(=O)N4)CC2)cc1	9.77% [at 228 µM] (inactive)	
O=S(=O)(Nc1nc(-c2ccccc2C(F)(F)F)nc2ccccc12)c1ccc(Br)cc1	6.69% (inactive)	
O=C(Nc1cncc(O)c1)c1cccs1	-0.677% (inactive)	
Clc1ccccc1CSc1nc2ncc(Br)cc2[nH]1	0.461% (inactive)	
Cc1cc(C)nc(NC(=S)N2CCN(S(=O)(=O)c3cccc(C(F)(F)F)c3)CC2)c1	1.65% (inactive)	
CN(C)c1cccc(-c2cnc(N3CCC(C(N)=O)CC3)s2)c1	-8.56% (inactive)	
CC(=O)Nc1sc2c(c1-c1nc3ccccc3s1)CCN(C1COC1)C2		14.1 µM (active)
COC(=O)c1ccc(OC(C)=O)c2ncccc12	-14.7% (inactive)	
Cc1ccccc1C(=O)N1CCc2cc(-c3nc(NC(=O)Cc4ccccc4)sc3C)ccc21	1.5% (inactive)	
COC(=O)c1sc2c(c1-c1nc3ccccc3s1)CCNC2	1.45% (inactive)	
CCOC(=O)c1ccoc1-c1ccc2ncnc(NCc3ccc(C)o3)c2c1	0.643% (inactive)	
Cc1nc(SCC(=O)c2ccc(F)cc2)n[nH]1	-0.986% (inactive)	
O=S(=O)(Nc1ccccc1F)c1ccc(O)c2ncccc12	-6.54% (inactive)	
O=C1c2ccccc2C(=O)N1Cc1ccncc1	5.81% (inactive)	
O=C1CCCC2=C1C1(CCCC1)N=C(Nc1nc3cc4ccccc4cc3o1)N2	-2.54% (inactive)	
CC(C)(C)c1ccc(Nc2nc(C#N)nc(NC3CCCC3)n2)cc1	3.45% (inactive)	
O=C(OCC#CCSc1nnc(-c2ccccc2)o1)c1ccc(F)cc1	4.65% (inactive)	

Structure (SMILES)	activity change, negative = inhibition	Potency
Cc1ccc(C)c(SC2CS(=O)(=O)c3ccccc32)c1 (centres undefined)	1.28% (inactive)	
O=C1c2ccccc2NC(c2ccc(-c3ccccc3F)o2)N1O (centres undefined)	-3.76% (inactive)	
Cc1cc(C)nc(NC(=S)N2CCN(c3ccc(Cl)cc3[N+](=O)[O-])CC2)c1	-16.8% (inactive)	
FC1(F)Oc2ccc(-c3ccc4ncnc(NCc5cccs5)c4c3)cc2O1	4.67% (inactive)	
O=C(OCC#CCSc1nnc(-c2ccc3ccccc3c2)o1)c1cccc(F)c1	5.06% (inactive)	
COc1ccc(O)c(C2Nc3ccccc3C(=O)N2Cc2ccccc2)c1 (centres undefined)	-0.281% (inactive)	
O=S(=O)(c1cccc(-c2n[nH]c(=S)n2-c2ccccc2)c1)N1CCCC1	3.01% (inactive)	
CC(=O)Nc1sc2c(c1-c1csc3ccccc13)CCNC2	12.3% (inactive)	
Cc1cc2c(s1)c1cnn(Cc3c(F)cccc3Cl)c(=O)c1n2C	-0.0531% (inactive)	
Oc1cc(Nc2ccccc2)cc2cccnc12	-4.53% (inactive)	
CC(=O)N1CCN(c2ccc(NCc3ccc(C)cc3)cc2)CC1	-13% (inactive)	
COc1ccc(C(=O)N(Cc2ccccc2)Cc2ccccc2)c(O)c1	0.72% (inactive)	
COc1ccc(Nc2nn3c(=O)c4ccccc4nc3s2)cc1	-4.69% (inactive)	
O=C(Nc1ccc2ccccc2c1)Nc1cccc(-c2ccncc2)n1	1.27% (inactive)	
Cc1ccnc(NC(=S)NC2CN(c3cccc(C(F)(F)F)c3)C2)c1	-9.61% (inactive)	
CS(=O)(=O)Nc1cccc(-c2cc(F)c(S(=O)(=O)N3CCN(S(=O)(=O)c4ccc5c(c4)OCCO5)CC3)cc2F)c1	-17.9% (inactive)	
O=C(Cc1nnc(-c2nc3ccccc3[nH]2)o1)Nc1cc(C(F)(F)F)ccc1Cl	-0.3% (inactive)	
CN1CCN(c2cccc(Nc3nn4c(=O)c5ccc(F)cc5nc4s3)c2)CC1	-14.2% (inactive)	
NC(=O)c1ccc(C[C@H](C(=O)O)N2C(=O)c3ccc(C(=O)O)cc3C2=O)cc1	-2.39% (inactive)	
